Assay results reported in PubChem BioAssay.
The source made the active and inactive calls.

Each compound was assayed against Luciferin 4-monooxygenase (Photinus pyralis) (UniProt P08659) (assay: firefly luciferase enzyme inhibitors, primary screen, biochemical, luminescence, purified enzyme, 2006 set (AID 1141;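 also: cell-free assay with purified firefly luciferase at 100 ng per well in PBS; test concentration not given here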)). Details: SteadyGlo luminescence, 30 min, higher = more signal, called active from +8 up or from −8 down.
Chain of Luciferin 4-monooxygenase (Photinus pyralis) (P08659 whole entry, looked up): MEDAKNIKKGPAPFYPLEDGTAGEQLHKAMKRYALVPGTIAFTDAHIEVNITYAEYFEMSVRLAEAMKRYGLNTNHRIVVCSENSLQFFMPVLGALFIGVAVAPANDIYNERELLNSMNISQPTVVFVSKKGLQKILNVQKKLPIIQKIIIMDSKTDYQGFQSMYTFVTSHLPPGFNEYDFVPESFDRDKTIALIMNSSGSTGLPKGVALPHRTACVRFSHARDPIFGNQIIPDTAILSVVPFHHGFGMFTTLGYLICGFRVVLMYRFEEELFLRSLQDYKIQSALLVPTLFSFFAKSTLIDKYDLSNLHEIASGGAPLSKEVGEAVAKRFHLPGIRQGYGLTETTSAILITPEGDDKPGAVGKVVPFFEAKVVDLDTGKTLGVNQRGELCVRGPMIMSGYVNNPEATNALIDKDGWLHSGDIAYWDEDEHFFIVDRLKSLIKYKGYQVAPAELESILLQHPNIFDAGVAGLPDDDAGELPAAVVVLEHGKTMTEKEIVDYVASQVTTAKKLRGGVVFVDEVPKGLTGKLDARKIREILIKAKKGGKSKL

z-score, inactive:
CCCCN1CC=CC23O[C@@H]4C=CCOC(=O)[C@@H]4[C@H]2C(=O)N(CCO)[C@@H]3C1=O (stereo not given in full) 0.0308
C=CC[C@@]12N=C(c3ccc(OCCCO)cc3)O[C@@H]1c1ccccc1N(Cc1ccccc1)C2=O -2.6
COCCOC(=O)N1C(=O)[C@@]2(c3cc(C#CCC(C(=O)OC)C(=O)OC)ccc31)[C@H](C(N)=O)[C@H]1C(=O)O[C@H](c3ccccc3)[C@H](c3ccccc3)N1[C@@H]2c1ccc(OCCO)cc1 -0.409
CCOC(=O)C1=C(C(=O)OCC)N(S(=O)(=O)CC[Si](C)(C)C)[C@H](c2ccccc2)CC1 1.01
COC(=O)C1=CC(CCCO)=CC(c2ccc(CN3CCCC3)cc2)N(Cc2sc3ccccc3c2Cl)C=C1C(=O)OC (stereo not given) -2.8
C=CCNC(=O)[C@@H]1[C@H]2C(=O)O[C@H](c3ccccc3)[C@H](c3ccccc3)N2[C@H](c2ccc(O)cc2)[C@@]12C(=O)Nc1ccc(C#CC3(O)CCCCCC3)cc12 0.27
NC(=O)NCC#Cc1ccc2c(c1)[C@]1(C(=O)N2)[C@H](C(=O)Nc2nc3ccccc3s2)[C@H]2C(=O)O[C@H](c3ccccc3)[C@H](c3ccccc3)N2[C@@H]1c1ccc(OCCO)cc1 -1.96
COCCOC(=O)N1C(=O)[C@@]2(c3cc(C#CC4(O)CCCCCC4)ccc31)[C@H](c1ccccc1OCCO)N1[C@H](c3ccccc3)[C@H](c3ccccc3)OC(=O)[C@H]1[C@@H]2C(=O)N1CCCCCCC1 0.144
COCCOC(=O)N1C(=O)[C@@]2(c3cc(C#CCCO)ccc31)[C@H](C(=O)N1CCc3cc(OC)c(OC)cc3C1)[C@H]1C(=O)O[C@H](c3ccccc3)[C@H](c3ccccc3)N1[C@@H]2c1ccccc1OCCO 0.151
[N-]=[N+]=NCc1ccccc1[C@H]1OC(c2ccc(OCCCO)cc2)=N[C@@]1(Cc1ccccc1)C(=O)N1CCOCC1 -0.372
C=CCOC(=O)[C@H]1[C@@H]2C(=O)O[C@@H](c3ccccc3)[C@@H](c3ccccc3)N2[C@@H](c2ccc(OCCOC(=O)[C@@H]3C[C@@H]4C(=O)N[C@@H](CC(C)C)C(=O)N4[C@@H]3c3ccc(O)cc3)cc2)[C@]12C(=O)Nc1ccc(I)cc12 -2.13
COCCOC(=O)N1C(=O)[C@@]2(c3cc(C#CCC(C(=O)OC)C(=O)OC)ccc31)[C@H](C(=O)N1CCc3cc(OC)c(OC)cc3C1)[C@H]1C(=O)O[C@H](c3ccccc3)[C@H](c3ccccc3)N1[C@@H]2c1ccc(O)cc1 1.01
O=C1c2ccccc2[C@@]2(Cc3ccccc3N(Cc3ccccc3)C2=O)[C@H](c2ccc(CO)cc2)N1Cc1ccccc1 0.407
CN(C)CCCC[C@@H]1NC(=O)[C@@H]2C[C@H](C(=O)NCCCCCCNC(=O)CS)[C@H](c3cccc(OCCO)c3)N2C1=O -0.402
CCCC[C@H]1OB(O)C[C@H]2C1=C(COC)C[C@H]1C(=O)C=CC(=O)[C@H]12 -3.03
C=C(/C(=C/C[C@@H](OC(C)=O)c1ccccc1OCCO)c1cc(C(=O)OC)ccc1OC)C(C)C -1.47
C=C(CCCC)/C(=C/C[C@H](OC(C)=O)c1cccc(OCCO)c1)c1cc(C(=O)OC)ccc1OC -1.64
CN(C)CCCC[C@@H]1NC(=O)[C@@H]2C[C@H](C(=O)NCc3ccc(F)cc3)[C@H](c3ccc(O)cc3)N2C1=O 0.144
C=CCNC(=O)[C@@H]1[C@H]2C(=O)O[C@H](c3ccccc3)[C@H](c3ccccc3)N2[C@H](c2ccccc2OCCO)[C@@]12C(=O)N(C(=O)OCCOC)c1ccc(C#CCCO)cc12 -0.0405
C=CCC(OC(C)=O)[C@@H]1[C@@H](N(Cc2cc3ccccc3o2)C(=O)c2ccc(-c3ccccc3)cc2)c2cc(OCCCO)ccc2N1C(=O)c1ccc2ccccc2n1 (stereo not given in full) -0.847
COc1ccc(C#Cc2ccc3c(c2)[C@]2(C(=O)N3)[C@H](C(=O)Nc3nc4ccccc4s3)[C@H]3C(=O)O[C@H](c4ccccc4)[C@H](c4ccccc4)N3[C@@H]2c2ccc(OCCO)cc2)cc1 -3.53
C=CCC(OC(C)=O)[C@@H]1[C@@H](N(Cc2cc3ccccc3o2)C(=O)Cc2ccc(OC)cc2)c2cc(OCCCO)ccc2N1C(=O)Cc1ccc(OC)cc1 (stereo not given in full) 0.244
COCCOC(=O)N1C(=O)[C@@]2(c3cc(C#CC4(O)CCCCCC4)ccc31)[C@H](C(=O)NC[C@H](O)c1ccccc1)[C@H]1C(=O)O[C@H](c3ccccc3)[C@H](c3ccccc3)N1[C@@H]2c1ccc(O)cc1 -0.474
Cc1c(NC(=O)/C(C#N)=C/c2ccc(Cl)cc2)c(=O)n(-c2ccccc2)n1C -0.304
CCCC=C(CCC)[C@@H](NS(=O)(=O)c1ccc(Cl)cc1)c1ccccc1 1.8
CN(C)CCCNC(=O)[C@@]1(Cc2ccccc2I)c2ccccc2C(=O)N(Cc2ccccc2)[C@H]1c1ccc(CO)cc1 0.936
CCOC(=O)C[C@H]1[C@H](OC(=O)c2ccc(-c3ccccc3)cc2)[C@@H](NC(=O)c2ccc3ccccc3c2)c2cc(OCCCO)ccc2N1C(=O)c1ccccc1 0.61
C=C(CCCC)C(=O)CC[C@H](OC(=O)c1cccnc1)c1ccc(CO)o1 -1.33
COc1ccc(C#Cc2ccc3c(c2)[C@]2(C(=O)N3)[C@H](c3ccc(OCCO)cc3)N3[C@H](c4ccccc4)[C@H](c4ccccc4)OC(=O)[C@H]3[C@@H]2C(=O)O)cc1 -4.63
COC(=O)[C@@]1(Cc2ccc(F)cc2)[C@H]2c3cc(C(=O)N(C)C)n(CCN4CCOCC4)c3C[C@H]2CN1C(=O)c1ccccc1 2.64
CCCC[C@@H]1C[C@H]1[C@@H](NC(=O)c1ccc(C(F)(F)F)cc1)c1ccc(C(=O)OC)cc1 0.915
COC(=O)[C@@]1(Cc2ccccc2)[C@@H]2[C@@H](CC(=O)[C@H]2CC(=O)C(=O)N(C)C)CN1C(=O)c1ccccc1 0.558
COC(=O)[C@@]1(Cc2ccc(OC)cc2)[C@H]2c3cc(C(=O)N4CCCC4)n(CCc4ccc(OC)c(Br)c4)c3C[C@H]2CN1C(=O)c1ccccc1 0.626
O=C1NC(=O)C2C1C=CC(C(O)c1cccc(O)c1)N2Nc1ccc(Cl)cc1Cl (stereo not given) -0.259
C=C(COC)C(=O)CC[C@@H](OC(C)=O)c1ccc(OCCO)cc1 -1.73
